The nature of the assay: NCI Yeast Anticancer Drug Screen. Data for the rad18 strain (AID 177). To be noted: S. cerevisiae rad18 mutant growth inhibition, stronger effect = higher value. The procedure:
Growth inhibition of yeast strains with defined genetic alterations is measured as a screen for potential anti-cancer activity. Selected strains with alterations in DNA damage repair or cell cycle control were exposed to compounds and growth inhibition was measured relative to vehicle treated controls. The strain used in this assay is rad18

The values below come from PubChem BioAssay (NCI).

About 79,000 compounds went through this panel and 15% of them were active in at least one assay; those are over-represented in the sample as a whole. Activity calls are given as the source filed them. Rule as the data show it: active = growth inhibition above about 70%; inactive = the rest.

As for `CCN(CC)CCN(C)CCc1ccc(Br)cc1`, the growth inhibition (at 1.2 µM) is 11% (inactive); the growth inhibition (at 3.7 µM) is 32% (inactive); the growth inhibition (at 11.0 µM) was 54% (inactive); the growth inhibition (at 33.0 µM) was 66% (inactive); the growth inhibition (at 100.0 µM) was 91% (active).

On to `O=C(O)c1ccc(N2C(=O)C=CC2=O)cc1`, for which the growth inhibition runs as follows: (at 1.2 µM) 1% (inactive); (at 3.7 µM) 3% (inactive); (at 11.0 µM) 4% (inactive); (at 33.0 µM) 22% (inactive); (at 100.0 µM) 72% (active).

For the molecule `CC1SC2(C(=O)Nc3ccc(Cl)cc32)N(c2ccc(Cl)cc2)C1=O` (stereo not given), the growth inhibition is -41% (inactive) (at 1.2 µM); 11% (inactive) (at 3.7 µM); 35% (inactive) (at 11.0 µM); 97% (active) (at 33.0 µM); 81% (active) (at 100.0 µM).

Regarding `Brc1ccccc1-c1ncc(-c2ccccc2)o1`, the growth inhibition (at 1.2 µM) is -7% (inactive); the growth inhibition (at 3.7 µM) is 0% (inactive); the growth inhibition (at 11.0 µM) was 51% (inactive); the growth inhibition (at 33.0 µM) is 75% (active); the growth inhibition (at 100.0 µM) is 78% (active).

On to `NCCNCCNc1ccc(NCCNCCN)c2c1C(=O)c1c(O)ccc(O)c1C2=O`, for which the growth inhibition reads like this: (at 1.2 µM) 4% (inactive); (at 3.7 µM) 2% (inactive); (at 11.0 µM) 9% (inactive); (at 33.0 µM) 22% (inactive); (at 100.0 µM) 48% (inactive).

`CN(C)N=Nc1ccccc1C(=O)NC#N`: the growth inhibition is, setting by setting: (at 1.2 µM) 12% (inactive); (at 3.7 µM) 5% (inactive); (at 11.0 µM) 97% (active); (at 33.0 µM) 99% (active); (at 100.0 µM) 95% (active).

Take `CCCC/C([O-])=C1/C(=O)N(c2ccccc2)N=C1C.CCCC/C([O-])=C1/C(=O)N(c2ccccc2)N=C1C.[Cu+2]`: the growth inhibition is -3% (inactive) (at 1.2 µM); -4% (inactive) (at 3.7 µM); -1% (inactive) (at 11.0 µM); -5% (inactive) (at 33.0 µM); -3% (inactive) (at 100.0 µM).

With `COc1ccc(C(NCCNC(c2ccc(OC)c(OC)c2)c2cc3c(cc2O)OCO3)c2cc3c(cc2O)OCO3)cc1OC` (stereo not given), the growth inhibition is, setting by setting: (at 1.2 µM) -4% (inactive); (at 3.7 µM) -4% (inactive); (at 11.0 µM) 8% (inactive); (at 33.0 µM) 75% (active); (at 100.0 µM) 98% (active).
